From PubChem BioAssay (EPA / NIEHS)
Active and inactive are the calls of the source. How the source made its calls: active means hit-call score of the fitted dose curve at least 0.9, where 1 is the maximum; inactive means score below 0.9.

Assays:
[1] = ATG_E_Box_CIS: Attagene CIS-FACTORIAL HepG2 Assay for human Enhancer Box (E-box) (AID 2282936); conditions: HepG2 E-box cis-reporter transcription, actives raise or lower the signal
Procedure, shortened: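 Measured 24 h post-dosing in HepG2 cells transfected with multiple cis-regulated reporter units, signal being reporter mRNA induction detected by fluorescent RT-PCR with capillary electrophoresis; gain or loss fitted against DMSO.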

[2] = ATG_M_61_CIS: Attagene CIS-FACTORIAL HepG2 Assay for M61 Transcription Factor (Internal Marker) (AID 2282937); conditions: HepG2 Attagene CIS-FACTORIAL M61 internal marker reporter; actives raise or lower the signal
Procedure, shortened: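 HepG2 cells transiently transfected with multiplexed cis-promoter reporter units reporting endogenous transcription factor activity, measured 24 h after dosing. Reporter mRNA quantified by RT-PCR and capillary electrophoresis; bidirectional fit against DMSO baseline.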

[3] = ATG_EGR_CIS: Attagene CIS-FACTORIAL HepG2 Assay for human Early Growth Response 1 (EGR1) (AID 2282938); conditions: HepG2 Attagene CIS-FACTORIAL EGR reporter mRNA; actives raise or lower the signal
Procedure, shortened: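 HepG2 cells transiently transfected with cis-element-driven multiplexed reporter units, dosed for 24 h. EGR1-element reporter mRNA quantified by RT-PCR, 6-FAM labelling, HpaI digestion and capillary electrophoresis; bidirectional fit versus DMSO.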

[4] = ATG_M_19_CIS: Attagene CIS-FACTORIAL HepG2 Assay for M19 Transcription Factor (Internal Marker) (AID 2282939); conditions: HepG2 Attagene CIS-FACTORIAL M19 internal marker reporter; actives raise or lower the signal
Procedure, shortened: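 Transfect HepG2 with MRTU reporter library → dose chemical, 24 h → isolate total RNA, reverse-transcribe with oligo(dT) → PCR, 6-FAM label, HpaI cut (2 h, 37 C) → capillary electrophoresis. Bidirectional fit vs DMSO.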

[5] = ATG_Ets_CIS: Attagene CIS-FACTORIAL HepG2 Assay for human Erythroblast Transformation Specific (ETS) (AID 2282941); conditions: HepG2 ETS cis-reporter transcription, actives raise or lower the signal
Procedure, shortened: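 Endogenous transcription factor activity read as reporter mRNA via RT-PCR and capillary electrophoresis, with gain or loss fitted bidirectionally against DMSO. Human HepG2 liver cells, transiently transfected CIS reporter constructs, 24 h exposure.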

[6] = target: Hepatocyte nuclear factor 3-beta (Homo sapiens) (UniProt Q9Y261); assay: ATG_FoxA2_CIS: Attagene CIS-FACTORIAL HepG2 Assay for human Forkhead box A2 (FOXA2) (AID 2282942); conditions: HepG2 cis-reporter transcription factor activity, 24 h; actives raise or lower the signal
Chain of Hepatocyte nuclear factor 3-beta (Homo sapiens) (Q9Y261 whole entry, looked up): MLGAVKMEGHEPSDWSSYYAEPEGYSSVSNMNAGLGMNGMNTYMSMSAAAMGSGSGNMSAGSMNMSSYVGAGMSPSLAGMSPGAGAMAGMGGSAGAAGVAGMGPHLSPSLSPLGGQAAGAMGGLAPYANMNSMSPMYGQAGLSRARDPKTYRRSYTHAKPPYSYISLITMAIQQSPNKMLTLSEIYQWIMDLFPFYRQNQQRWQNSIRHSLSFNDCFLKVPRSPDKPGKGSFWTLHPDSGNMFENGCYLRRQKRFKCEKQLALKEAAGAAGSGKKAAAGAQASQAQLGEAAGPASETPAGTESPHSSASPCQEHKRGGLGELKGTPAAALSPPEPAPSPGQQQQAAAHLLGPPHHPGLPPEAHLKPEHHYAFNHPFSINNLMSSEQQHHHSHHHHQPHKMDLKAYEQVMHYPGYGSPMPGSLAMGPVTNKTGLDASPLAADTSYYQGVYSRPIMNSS
Procedure, shortened: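 HepG2 transiently transfected with a multiplexed cis-promoter reporter library read endogenous FOXA2 activity. After 24 h compound exposure, reporter mRNA was quantified by RT-PCR, HpaI digestion and capillary electrophoresis. Bidirectional fit against DMSO.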

[7] = ATG_FoxO_CIS: Attagene CIS-FACTORIAL HepG2 Assay for human Forkhead box O (FoxO) (AID 2282943); conditions: HepG2 Attagene cis-reporter, FoxO element, mRNA; actives raise or lower the signal
Procedure, shortened: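 24 h chemical exposure, HepG2 with transient cis-MRTU transfection. RNA extraction, oligo(dT) RT, reporter-specific PCR, primer-extension labelling, HpaI digestion, CE fragment analysis; bidirectional fit, DMSO baseline.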

[8] = ATG_GATA_CIS: Attagene CIS-FACTORIAL HepG2 Assay for human GATA Binding Protein (AID 2282944); conditions: HepG2 GATA cis-element reporter, Attagene multiplex mRNA; actives raise or lower the signal
Procedure, shortened: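 Transient MRTU transfection, HepG2, 24 h compound exposure. Total RNA → oligo(dT) RT → PCR → 6-FAM primer extension → HpaI cut → CE. Bidirectional fit vs DMSO.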

[9] = ATG_GLI_CIS: Attagene CIS-FACTORIAL HepG2 Assay for human Zinc Finger Protein GLI1 (AID 2282945); conditions: HepG2, Attagene cis-factorial reporter mRNA, GLI element; actives raise or lower the signal
Procedure, shortened: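 HepG2 cells transiently transfected with cis-promoter multiplexed reporter units report endogenous transcription factor activity. After 24 h chemical exposure, reporter mRNA was quantified by RT-PCR, 6-FAM labelling, HpaI digestion and capillary electrophoresis, with bidirectional fitting against DMSO.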

[10] = ATG_ISRE_CIS: Attagene CIS-FACTORIAL HepG2 Assay for human Interferon Regulatory Factor 1 (IRF1) binding to an Interferon-Stimulated Response Element (ISRE) (AID 2282948); conditions: HepG2 ISRE cis-reporter (Attagene), mRNA transcription readout; actives raise or lower the signal
Procedure, shortened: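 Endogenous transcription factor activity read as reporter transcript abundance via RT-PCR and capillary electrophoresis. HepG2 cells transiently transfected, 24 h chemical exposure. Gain or loss fitted against DMSO baseline.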

[11] = ATG_M_32_CIS: Attagene CIS-FACTORIAL HepG2 Assay for M32 Transcription Factor (Internal Marker) (AID 2282949); conditions: HepG2 Attagene cis-factorial M32 reporter, mRNA; actives raise or lower the signal;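 further: background control marker of the multiplexed CIS panel rather than a real target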
Procedure, shortened: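 Using DMSO as baseline, bidirectional curve fits were applied to reporter mRNA signals. These came from transiently transfected HepG2 cells exposed for 24 h, with RNA analysed by RT-PCR, FAM primer extension, HpaI digestion and CE.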

[12] = ATG_M_06_CIS: Attagene CIS-FACTORIAL HepG2 Assay for M06 Transcription Factor (Internal Marker) (AID 2282950); conditions: HepG2 Attagene CIS-FACTORIAL M06 internal marker reporter; actives raise or lower the signal
Procedure, shortened: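 Read-out is fluorescence of labelled reporter cDNA fragments resolved by capillary electrophoresis after RT-PCR. Cells: HepG2 carrying transfected cis-promoter reporter units, treated 24 h. Gain or loss of signal fitted relative to DMSO.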

[13] = target: Hypoxia-inducible factor 1-alpha (Homo sapiens) (UniProt Q16665); assay: ATG_HIF1a_CIS: Attagene CIS-FACTORIAL HepG2 Assay for human Hypoxia Inducible Factor 1 (HIF1A) (AID 2282951); conditions: HepG2 Attagene cis-factorial HIF1a reporter transcription; actives raise or lower the signal
Chain of Hypoxia-inducible factor 1-alpha (Homo sapiens) (Q16665 whole entry, looked up): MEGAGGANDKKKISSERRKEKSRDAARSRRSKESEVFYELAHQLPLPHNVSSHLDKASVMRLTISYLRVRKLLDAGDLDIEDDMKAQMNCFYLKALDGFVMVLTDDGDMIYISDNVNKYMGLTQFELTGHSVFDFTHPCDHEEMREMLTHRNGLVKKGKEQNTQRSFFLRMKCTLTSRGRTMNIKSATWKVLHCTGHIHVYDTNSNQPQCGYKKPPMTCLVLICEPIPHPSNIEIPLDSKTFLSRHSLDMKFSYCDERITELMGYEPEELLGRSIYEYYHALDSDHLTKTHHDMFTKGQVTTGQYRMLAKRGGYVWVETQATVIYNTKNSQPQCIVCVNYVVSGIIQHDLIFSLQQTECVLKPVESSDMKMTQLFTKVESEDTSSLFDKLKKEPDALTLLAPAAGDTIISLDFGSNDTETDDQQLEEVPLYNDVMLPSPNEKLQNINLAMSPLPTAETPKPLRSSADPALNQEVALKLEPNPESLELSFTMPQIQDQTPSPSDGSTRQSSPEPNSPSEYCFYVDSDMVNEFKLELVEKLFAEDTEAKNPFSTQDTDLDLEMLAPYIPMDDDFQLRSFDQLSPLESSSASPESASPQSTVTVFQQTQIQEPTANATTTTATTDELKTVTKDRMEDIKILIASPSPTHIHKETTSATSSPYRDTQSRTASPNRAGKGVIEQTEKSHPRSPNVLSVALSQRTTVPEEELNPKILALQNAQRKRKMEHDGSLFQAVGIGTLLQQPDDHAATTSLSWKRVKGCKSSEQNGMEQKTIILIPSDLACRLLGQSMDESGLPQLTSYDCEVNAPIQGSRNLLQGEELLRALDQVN
Procedure, shortened: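 HepG2 cells transiently transfected with multiple cis-regulated reporter transcription units measure endogenous transcription factor activity. After 24 h exposure, reporter mRNA is quantified by RT-PCR with 6-FAM labelling, HpaI digestion and capillary electrophoresis. Bidirectional fitting against DMSO.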

[14] = target: Hepatocyte nuclear factor 6 (Homo sapiens) (UniProt Q9UBC0); assay: ATG_HNF6_CIS: Attagene CIS-FACTORIAL HepG2 Assay for human Hepatocyte Nuclear Factor 6 (HNF6) (AID 2282952); conditions: HepG2 Attagene cis-factorial HNF6 reporter transcription; actives raise or lower the signal
Chain of Hepatocyte nuclear factor 6 (Homo sapiens) (Q9UBC0 whole entry, looked up, the tested form may be a part): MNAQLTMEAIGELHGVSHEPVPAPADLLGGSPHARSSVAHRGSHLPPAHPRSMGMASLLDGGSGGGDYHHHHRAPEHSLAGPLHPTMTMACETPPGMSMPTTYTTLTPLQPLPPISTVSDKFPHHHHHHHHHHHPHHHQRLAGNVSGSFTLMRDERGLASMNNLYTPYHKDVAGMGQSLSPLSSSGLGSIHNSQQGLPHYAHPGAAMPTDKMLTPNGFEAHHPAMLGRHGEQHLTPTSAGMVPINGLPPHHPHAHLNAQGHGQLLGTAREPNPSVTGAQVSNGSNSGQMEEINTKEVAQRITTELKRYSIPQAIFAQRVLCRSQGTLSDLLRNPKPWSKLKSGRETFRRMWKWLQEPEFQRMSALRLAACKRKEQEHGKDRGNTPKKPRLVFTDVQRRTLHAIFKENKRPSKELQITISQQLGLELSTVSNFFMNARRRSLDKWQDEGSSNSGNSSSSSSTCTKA
Procedure, shortened: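 Using cis-element reporters in HepG2 liver cells, the assay tracks endogenous factor-driven transcription 24 h post-dosing. Signal comes from 6-FAM-labelled, HpaI-digested RT-PCR fragments, with gain or loss scored against DMSO.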

[15] = target: Heat shock factor protein 1 (Homo sapiens) (UniProt Q00613); assay: ATG_HSE_CIS: Attagene CIS-FACTORIAL HepG2 Assay for human Heat Shock Transcription Factor 1 (HSE) (AID 2282953); conditions: HepG2 HSE cis-reporter, Attagene RNA transcription; actives raise or lower the signal
Chain of Heat shock factor protein 1 (Homo sapiens) (Q00613 whole entry, looked up): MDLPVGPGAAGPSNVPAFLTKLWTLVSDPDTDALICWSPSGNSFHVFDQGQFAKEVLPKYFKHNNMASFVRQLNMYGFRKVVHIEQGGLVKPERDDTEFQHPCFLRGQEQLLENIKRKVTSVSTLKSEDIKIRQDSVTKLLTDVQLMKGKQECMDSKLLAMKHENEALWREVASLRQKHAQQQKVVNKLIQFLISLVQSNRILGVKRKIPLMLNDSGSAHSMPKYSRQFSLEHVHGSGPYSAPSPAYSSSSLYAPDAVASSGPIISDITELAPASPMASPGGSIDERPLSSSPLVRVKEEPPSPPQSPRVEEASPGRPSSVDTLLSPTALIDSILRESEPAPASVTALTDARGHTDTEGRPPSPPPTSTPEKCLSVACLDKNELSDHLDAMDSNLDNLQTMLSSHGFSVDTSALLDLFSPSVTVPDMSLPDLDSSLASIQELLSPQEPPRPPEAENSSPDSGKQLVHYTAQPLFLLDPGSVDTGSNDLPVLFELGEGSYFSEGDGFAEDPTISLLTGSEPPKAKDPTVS
Procedure, shortened: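 HepG2, transient MRTU transfection, cis-promoter reporters (endogenous TF activity). 24 h compound. RNA → oligo(dT) RT → PCR → 6-FAM primer extension → HpaI cut → CE. Bidirectional fit vs DMSO.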

[16] = ATG_MRE_CIS: Attagene CIS-FACTORIAL HepG2 Assay for human Metal Responsive Element (MRE) (AID 2282954); conditions: HepG2 MRE cis-reporter transcription, Attagene multiplex; actives raise or lower the signal
Procedure, shortened: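 Readout: capillary electrophoresis of 6-FAM-labelled, HpaI-digested RT-PCR reporter products. System: HepG2 cells carrying transient multiplexed cis reporters, dosed 24 h. Analysis: bidirectional fit, DMSO baseline.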

[17] = ATG_PBREM_CIS: Attagene CIS-FACTORIAL HepG2 Assay for human Phenobarbital-responsive Enhancer Module (PBREM) (AID 2282955); conditions: HepG2 PBREM cis-reporter, Attagene multiplexed transcription; actives raise or lower the signal
Procedure, shortened: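 HepG2 cells transiently transfected with multiple cis-regulated reporter units measure endogenous transcription factor activity; 24 h compound exposure. Reporter mRNA quantified by RT-PCR, fluorescent labelling, HpaI digestion and capillary electrophoresis; bidirectional fit versus DMSO.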

[18] = target: Paired box protein Pax-6 (Homo sapiens) (UniProt P26367); assay: ATG_Pax6_CIS: Attagene CIS-FACTORIAL HepG2 Assay for human Paired Box 6 (PAX6) (AID 2282956); conditions: HepG2 CIS-FACTORIAL PAX6 reporter transcription, RNA readout; actives raise or lower the signal
Chain of Paired box protein Pax-6 (Homo sapiens) (P26367 whole entry, looked up): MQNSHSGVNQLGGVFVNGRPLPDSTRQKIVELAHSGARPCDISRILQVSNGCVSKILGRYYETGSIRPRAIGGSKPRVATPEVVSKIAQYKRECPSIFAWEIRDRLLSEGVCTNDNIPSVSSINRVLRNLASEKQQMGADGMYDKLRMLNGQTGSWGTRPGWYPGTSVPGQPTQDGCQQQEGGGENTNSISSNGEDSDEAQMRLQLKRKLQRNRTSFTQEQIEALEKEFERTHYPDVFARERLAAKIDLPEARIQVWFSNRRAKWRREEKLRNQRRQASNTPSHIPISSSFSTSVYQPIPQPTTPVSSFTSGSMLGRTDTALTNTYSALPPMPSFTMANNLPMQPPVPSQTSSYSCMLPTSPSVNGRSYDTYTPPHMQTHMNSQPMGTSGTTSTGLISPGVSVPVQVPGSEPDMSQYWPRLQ
Procedure, shortened: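 Read-out is reporter transcript level, measured by RT-PCR with fluorescent primer extension and capillary electrophoresis after 24 h dosing of transfected HepG2 cells. Activity in either direction fitted relative to DMSO control.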

[19] = ATG_GRE_CIS: Attagene CIS-FACTORIAL HepG2 Assay for human Glucocorticoid Response Elements (GRE) (AID 2282947); conditions: HepG2 GRE cis-reporter, Attagene multiplex mRNA; actives raise or lower the signal
Procedure, shortened: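 HepG2, transient cis-reporter transfection, 24 h. Reporter mRNA: RT-PCR then CE, fluorescence. Fit both directions vs DMSO.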

Measured: AC50

CC(C)CCCCCCOC(=O)c1ccc(C(=O)OCCCCCCC(C)C)c(C(=O)OCCCCCCC(C)C)c1
not listed: [19]
inactive: all other assays above

CC(C)=CCC/C(C)=C/CO
not listed: [11] | [13] | [15] | [17]
inactive: all other assays above

CCNc1ccccc1
active: [13] 59.4 µM
not listed: [11] | [15] | [19]
inactive: all other assays above

Cc1c(-c2cccnc2)c2ccccc2n1CCCCC(=O)O
not listed: [19]
inactive: all other assays above

CCCN(C1CCN(C(=O)C2CCNCC2)CC1)[C@@H]1CCc2ccc(OC)cc2C1
active: [1] 45.1 µM | [3] 100 µM | [7] 153 µM | [8] 152 µM | [9] 153 µM | [10] 90.6 µM | [17] 157 µM
not listed: [11] | [15]
inactive: all other assays above

Oc1ccc2c(c1)-c1ccccc1C2
active: [1] 157 µM | [3] 38.6 µM | [10] 100 µM | [16] 40.8 µM | [17] 59.6 µM | [18] 33.5 µM
not listed: [11] | [15]
inactive: all other assays above

CC(C)(O)c1coc(S(=O)(=O)NC(=O)Nc2c3c(cc4c2CCC4)CCC3)c1
not listed: [11] | [15]
inactive: all other assays above

CC[C@H]1OC(=O)[C@H](C)[C@@H](O[C@H]2C[C@@](C)(OC)[C@@H](O)[C@H](C)O2)[C@H](C)[C@@H](O[C@@H]2O[C@H](C)C[C@H](N(C)C)[C@H]2O)[C@](C)(O)C[C@@H](C)C(=O)[C@H](C)[C@@H](O)[C@]1(C)O
not listed: [11] | [13] | [15] | [19]
inactive: all other assays above

CCCCC(CC)COC(=O)c1ccc(C(=O)OCC(CC)CCCC)cc1 (centres undefined)
not listed: [17] | [19]
inactive: all other assays above

CCOCCOCCOCCO
not listed: [15] | [19]
inactive: all other assays above

CNS(=O)(=O)c1cc(C(=O)N2CCC(CCN3C4CCC3CC(n3c(C)nc5ccccc53)C4)(c3cccc(F)c3)CC2)c(Cl)cc1F (centres undefined)
active: [10] 8.05 µM
not listed: [17] | [19]
inactive: all other assays above

O=C(CCCCCCCCc1cccnc1)N1CCC(C=C(c2ccccc2)c2ccccc2)CC1
inactive: [1] | [5] | [6] | [7] | [8] | [9] | [19]
active: [2] 59.8 µM | [3] 17 µM | [4] 59.4 µM | [10] 16.7 µM | [12] 59.8 µM | [13] 1.37 µM | [14] 23.9 µM | [15] 15.9 µM | [16] 2.78 µM | [18] 9.32 µM

CCOc1cccc(-n2cc(C(=O)N3CCN(c4cc(C(=O)O)c5ccccc5c4)CC3)nc2-c2ccc(C)cc2)c1
active: [3] 27.1 µM | [10] 22.8 µM | [13] 6.55 µM | [16] 32.3 µM | [18] 33 µM
not listed: [11] | [15]
inactive: all other assays above

C[C@](N)(Cc1ccc(O)c(O)c1)C(=O)O
not listed: [11] | [19]
inactive: all other assays above

On1ccccc1=S
active: [1] 8.78 µM
not listed: [11] | [15]
inactive: all other assays above

CN(C)c1ccc(N=NS(=O)(=O)O)cc1
active: [13] 40.9 µM
not listed: [11] | [15]
inactive: all other assays above

C1N2CN3CN1CN(C2)C3
not listed: [11] | [19]
inactive: all other assays above

O=C(O)CCN(C1(C(=O)NO)CCCC1)S(=O)(=O)c1ccc(Oc2ccc(F)cc2)cc1
not listed: [15] | [19]
inactive: all other assays above

O=C1OC(=O)C2C3C=CC(C3)C12 (centres undefined)
not listed: [11] | [17] | [19]
inactive: all other assays above
